Shown are actives, neighbours in structure and some others; about 3.4% of the full set was active somewhere.
MITF TRPM1 inh: reduces MITF-dependent TRPM1 promoter luciferase signal; AID 488899; inhibition, % at 12.5 µM; SK-MEL-5 TRPM1 promoter luciferase, 24 h; 330,000 tested, 0.83% active;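 active = mean inhibition across replicates of 60% or more, whatever share of single replicates reaches that level; inconclusive = some that reach 60%, reason not given; inactive = mean inhibition across replicates below 60%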
HIF-2a inh: inhibitors of HIF-2a. 786-0 RCC cells HIF-2a reporter, luciferase luminescence, overnight. inhibition, % at 18.8 µM. 360,000 tested, 0.72% active;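 active = inhibition of the luminescence signal of 40% or more relative to plate controls, in a single-dose primary screen at 18.75 µM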
EBV LMP1 NFkB: reduces LMP1-driven NF-kappaB luciferase signal; 350,000 tested, 0.69% active; LMP1-induced NF-kappaB luciferase reporter cells, luminescence; inhibition, % at 12.5 µM; in the data active = inhibition above about 41%; inconclusive = no clear call, values can overlap the other calls;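 note: 0% = neutral control wells and 100% = reference inhibitor control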
Shn3 inh set2: Schnurri-3 reporter inhibition in Clone20 osteoblasts. Clone20 osteoblast Shn3 3'UTR firefly luciferase, 24 h. inhibition, % at 12.5 µM. 360,000 tested, 0.52% active. AID 588674;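 active = mean inhibition of at least 75% with every replicate also reaching 75%; inconclusive = mean inhibition at least 75% but some replicate below; inactive = mean inhibition below 75%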;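 note: 0% = median of neutral control wells and 100% = pilot-screen positive control compound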
TWEAK Fn14 block: inhibitors of TWEAK-Fn14 interaction signaling. inhibition, % at 10 µM. TWEAK-stimulated Fn14 reporter cells, luciferase luminescence, 8 h. 360,000 tested, 2% active; in the data active = inhibition above about 50%
TROY NFkB inh: inhibitors of TROY-dependent NF-kB signaling; AID 1347056; Q293 LMP1-TROYcd NF-kB luciferase reporter, 4 h; inhibition, % at 10 µM; 360,000 tested, 0.98% active;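 active = compounds whose plate-normalised and pattern-corrected inhibition of the luciferase reporter signal at the single screening dose is 50% or more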
* marks the source's active call; other numbers are inactive results; ? = inconclusive; nt = no result given; ! = repeats disagree.

SMILES	MITF TRPM1 inh	HIF-2a inh	EBV LMP1 NFkB	Shn3 inh set2	TWEAK Fn14 block	TROY NFkB inh
O=C(O)C1CCCN(S(=O)(=O)c2ccc(-c3ccc(=O)[nH]n3)s2)C1 (stereo not drawn)	-2	-2	2	8	21	2
NNc1ccc2c(C(F)(F)F)cc(C(F)(F)F)nc2n1	-5	-60	-3	-10	16	-4
CCOc1c(C)cnc2c1c(=O)n(Cc1c(F)cccc1Cl)c(=O)n2C	-1	3	-3	8	-11	-21
CCc1ccc(NC(=O)Cn2nc(C(F)(F)F)c3c2CCC3)cc1	-7	11	1	6	-4	10
COC(=O)c1ccc2c(=O)n(CCO)c(=S)[nH]c2c1	16	4	-2	-11	6	-5
CCOC(=O)c1c(NC(=O)COc2ccccc2C#N)sc2c1CC(C)(C)NC2(C)C	53	10	-2	12	14	-4
CCN(CC)c1ccc2cc(NC(=O)CCC(=O)O)c(=O)oc2c1	92*	84*	38	61	91*	69*
CNC(=O)COC(=O)c1cc(F)c(F)cc1Cl	4	5	2	-10	87*	0
CCN(CC)CCNC(=O)C12CC3CC(CC(C3)C1)C2	-7	11	-5	-5	-11	7
Cc1ccccc1OCc1nnc(SCC(=O)Nc2ccc3nc(SCC(=O)NC(C)(C)C)sc3c2)n1C	43	31	25	44	89*	nt
CC1=CC(C)(C)N2C(=O)C(=O)c3cc(OC(=O)c4ccco4)cc1c32	-2	22	-4	17	27	19
CC(C)[N+](C)(CCOC(=O)C1c2ccccc2Oc2ccccc21)C(C)C	0	17	81*	15	0	5
CC1Cc2c([nH]c(=O)n(-c3ccccc3)c2=O)O1 (stereo not drawn)	-3	15	-4	-3	1	-16
CCOC(=O)C1CCN(C(=O)c2ccc(OCC(=O)Nc3cccc(C(F)(F)F)c3)c(OC)c2)CC1	21	7	26	89*	36	27
COc1ccc(NC(=O)N(Cc2cc3ccc(OC)cc3[nH]c2=O)CC2CCCO2)cc1 (stereo not drawn)	29	3	-8	16	-18	-19
COCCCN=Cc1c(C)[nH]n(-c2ccc(Br)c(C)c2)c1=O	-21	-137	-2	-33	65*	71*
Cc1nc(Nc2ccc3c(c2)OCCO3)c2oc3ccccc3c2n1	-8	-26	3	-13	-4	-7
O=C(Nc1ccc(N2CCN(C(=O)c3ccc(Cl)cc3)CC2)cc1)c1cc2ccccc2o1	48	-3	30	65	90*	69*
COc1cc(NC(=O)CN2C(=O)COc3ccc(S(=O)(=O)N4CCOCC4)cc32)cc(OC)c1	8	8	-1	-5	1	-21
CCOC(=O)C(CC1=CS(=O)(=O)c2ccc(Cl)cc21)(NC(C)=O)C(=O)OCC	nt	10	-11	5	22	-18
CCCc1nn(C)c(C(=O)Nc2cccc(Cl)c2)c1Cl	-8	-10	2	-22	78*	70*
CCOC(=O)CSCC(NC(=O)OC(C)(C)C)C(=O)OCC (stereo not drawn)	13	41*	7	4	-2	-1
Cc1cc(=O)oc2c3c(cc(OCC(=O)NCc4ccccc4)c12)OC(C)(C)CC3	0	3	-2	19	-15	-5
Cc1[nH]c2nc3ccccc3n2c(=O)c1CCC(C)C	-17	5	-4	-19	-9	5
CCOC(=O)c1c(N2C(=O)C=CC2=O)sc(C)c1C	61*	47*	20	82	0	5
SMILES	MITF TRPM1 inh	HIF-2a inh	EBV LMP1 NFkB	Shn3 inh set2	TWEAK Fn14 block	TROY NFkB inh
CCc1ccc(S(=O)(=O)/N=C2/C=C(Sc3ncn[nH]3)C(=O)c3ccccc32)cc1	70*	89*	24	98*	96*	60*
CCCCN(Cc1cc2cc(OC)ccc2[nH]c1=O)S(=O)(=O)c1ccc(C)cc1	0	19	-1	69	52*	46
O=C1CSC(=S)N1/N=C/c1cc(Br)c(O)c(Br)c1	1	7	-2	14	10	40
Cc1ccc(-c2nc3ncccc3o2)cc1NC(=O)c1sc2ccccc2c1Cl	45	8	38	85*	-60	-12
O=C(c1nc2nc(-c3ccccc3)cc(C(F)(F)F)n2n1)N1CCCCC1	15	-7	-1	11	-9	8
CC(C)NC(=O)N(C)C[C@H]1Oc2c(NC(=O)C3CCCCC3)cccc2C(=O)N([C@H](C)CO)C[C@@H]1C	-5	12	5	-34	2	12
Cc1ccccc1NCc1ccc(O)c2ncccc12	54	16	-10	65	59*	21
O=[N+]([O-])c1ccccc1S(=O)NCc1c(Cl)cccc1Cl (stereo not drawn)	nt	-3	nt	-27	8	55*
Cc1ccc(C(=O)c2ccc(C)cc2)cc1	-27	-21	-6	-13	-13	-65
Cc1ccc2[nH]cc(C(=O)CN3CCOCC3)c2c1	16	-2	1	-4	22	-7
COc1cc(OC)c2ccc(=O)oc2c1C(CCN1CCCC1)c1ccc(N(C)C)cc1 (stereo not drawn)	3	2	-3	-20	7	4
COc1ccc(C(=O)Nc2nc3ccccc3s2)cc1	8	-36	13	6	98*	49
Clc1ccc(OCCN2CCCCC2)cc1Cl	-6	2	3	16	-7	-31
COC(=O)c1ccccc1NC(=O)CCCOc1cc(=O)n(C)c2ccccc12	nt	-50	nt	-7	-21	-25
COc1ccc(CN(C)C(=O)CNC(=O)c2sc3ccccc3c2Cl)c(OC)c1	nt	-29	15	-2	9	0
C/C(=N\NC(=O)c1nnn(-c2nonc2N)c1CN(C)c1ccccc1)c1ccccn1	24	18	15	92*	-6	-2
O=C(OCCC12CC3CC(CC(C3)C1)C2)c1ccc(NCc2cc(O)ccc2O)cc1	67*	77*	-25	99*	98*	-3
COc1ccc(NC(=O)CN(C)C(=O)c2cn(-c3ccccc3)nc2-c2ccc(Cl)cc2)cc1	-15	-1	-5	5	-14	8
COc1ccc(Cc2nc3ccc(C(=O)NCCc4ccccn4)cc3o2)cc1OC	-8	-18	0	-7	0	0
COc1ccc(N(CC(=O)N/N=C/c2cccnc2)S(=O)(=O)c2ccc(C)cc2)cc1OC	-7	12	1	-1	-5	-12
CCOc1ccc(C(=O)NCCc2ccccc2)cc1	14	-17	17	-1	77*	52*

Bioassay records: PubChem BioAssay, several laboratories
